# High-throughput results deposited in PubChem BioAssay by The Scripps Research Institute Molecular Screening Center.
# HTR5A ag – HTR5A agonists in luminescence cell assay, primary screen, counter-screen for OPRM1-OPRD1 heterodimer agonist project, full-deck HTS; cell-based; activation, % at 9.3 µM; 0.61% of 340,000 active; AID 504692, 2011; in the data active = activation mostly above about 9.5%, no sharp cut-off; inactive = mostly below about 7.6%;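 note: 0% = cells with vehicle only and 100% = reference agonist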
# Target sequence (P47898 whole entry, looked up): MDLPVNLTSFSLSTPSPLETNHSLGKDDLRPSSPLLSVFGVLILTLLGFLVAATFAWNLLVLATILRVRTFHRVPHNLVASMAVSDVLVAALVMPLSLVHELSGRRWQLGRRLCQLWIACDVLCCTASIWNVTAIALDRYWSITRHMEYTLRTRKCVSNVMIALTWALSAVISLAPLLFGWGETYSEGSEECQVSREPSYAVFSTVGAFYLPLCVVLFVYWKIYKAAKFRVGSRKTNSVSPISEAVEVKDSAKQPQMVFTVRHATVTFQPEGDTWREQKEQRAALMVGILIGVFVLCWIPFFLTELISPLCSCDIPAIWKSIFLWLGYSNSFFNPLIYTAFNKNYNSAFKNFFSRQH
# OPRM1-OPRD1 inv – inverse agonists of MOR-DOR heterodimerization, primary screen, cell-based, luminescence; cell-based MOR-DOR heterodimer luminescence, inverse agonism; inhibition, % at 9.3 µM; 0.21% of 340,000 active; AID 504357, 2011; in the data active = inhibition above about 22%, passing the limit was not always enough;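 note: 0% = cells with DMSO and 100% = wells without cells with DMSO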
# HTR5A inv ctr – HTR5A inverse agonists in luminescence cell assay, primary screen, counter-screen for OPRM1-OPRD1 heterodimer inverse agonist project, full-deck HTS. HTR5A cell line, inverse agonism. inhibition, % at 9.3 µM. 0.083% of 340,000 active. AID 504634, 2011; in the data active = inhibition mostly above about 23%, no sharp cut-off; inactive = mostly below about 18%;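 note: 0% = cells with DMSO and 100% = no-cell wells with DMSO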
# OPRM1-OPRD1 ag – agonists of OPRM1-OPRD1 heterodimerization, primary screen, cell-based, luminescence; Mu-type opioid receptor (Homo sapiens) + Delta-type opioid receptor (Homo sapiens), …; cells; activation, % at 9.3 µM; 0.3% of 340,000 active;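 note: 0% = vehicle-treated cells and 100% = reference agonist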
# HTR2A ag – mouse Htr2a agonists via beta-arrestin recruitment, primary screen, cell-based, luminescence; 5-hydroxytryptamine receptor 2A (Mus musculus), P35363; 0.66% of 360,000 active; activation, % at 7.6 µM; CHO-K1 mHTR2A beta-arrestin complementation; percent of 30 µM serotonin response; AID 624169, 2012;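 active = activation above a run cutoff, the mean activation of all tested compounds plus 3 SD, cut at about 14% in these data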;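 note: 0% = plate median of compound wells and 100% = 30 µM serotonin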
# MOR-DOR ag conf – agonists of MOR-DOR heterodimerization, confirmation, cell-based, luminescence; shares compounds with OPRM1-OPRD1 ag; cells, luminescence complementation; activation, % at 9.3 µM; 45% of 830 active; AID 504904, 2011;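 note: 0% = vehicle-treated cells and 100% = reference agonist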
# HTR5A ag ctr2 – HTR5A agonists in cells, counter-screen for OPRM1-OPRD1 heterodimer agonist project, cell-based, luminescence; shares compounds with OPRM1-OPRD1 ag; 8% of 830 active; activation, % at 9.3 µM; HTR5A agonist counterscreen; in the data active = activation above about 17%;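 note: 0% = vehicle-treated cells and 100% = reference agonist response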
# Numbers without * were called inactive; i = inactive; x = no result shown. Rows were chosen to be rich in hits. Some 1.6% of all compounds tested hit in one or more screens of this group. Cut-off read from the data, not from the text of the source, unless noted: active = activation above about 18%; inactive = the rest.
SMILES,HTR5A ag,OPRM1-OPRD1 inv,HTR5A inv ctr,OPRM1-OPRD1 ag,HTR2A ag,MOR-DOR ag conf,HTR5A ag ctr2
Cc1cc(/C=C\c2ccc3cc(N(C)C)ccc3[n+]2C)c(C)n1-c1ccccc1,2,-258,-7,48*,-7,4,0
Cc1cccc([C@@H](NC(=O)OC(C)(C)C)C(=O)OC(C)(C)C)c1,6,-47,4,8,3,x,x
COC(=O)c1ccccc1NC(=O)COC(=O)/C=C/c1ccco1,-1,-97,9,21*,0,6,2
CCOc1ccc(NC(=O)c2ccc3c(c2)CCN3S(C)(=O)=O)cc1,2,7,14,-1,3,x,x
Oc1ccccc1C1SC(c2ccccc2O)SC(c2ccccc2O)S1 (stereo not drawn),2,-115,-7,22*,12,20*,8
Cc1[nH]n(-c2cccc(Cl)c2)c(=O)c1C=NCC(C)C,7,6,-18,-1,-2,x,x
O=C(C=P(c1ccccc1)(c1ccccc1)c1ccccc1)c1ccccc1-c1ccccc1C(=O)C=P(c1ccccc1)(c1ccccc1)c1ccccc1,2,-242,-8,55*,-2,54*,-7
COc1cccc(C(c2c(N)[nH]c(=S)[nH]c2=O)c2c(N)[nH]c(=S)[nH]c2=O)c1,x,x,x,x,1,x,x
CC(C)C1CC(CCNCc2ccc(N(C)C)cc2)(c2ccccc2)CCO1 (stereo not drawn),7,-113,-20,21*,-4,25*,-1
COC1=CC(=O)c2nc(Cl)ccc2C1=O,x,x,x,x,-1,x,x
CC(C)Oc1ccc(C(CC(=O)O)n2cnnn2)cc1 (stereo not drawn),x,x,x,x,1,x,x
CCOc1ccc(NC(=O)CCC(=O)NNC(=O)Nc2cccc(Cl)c2)cc1,-2,7,-23,-1,0,x,x
CCc1cccc(CC)c1NC(=S)NCC(c1cccnc1)N1CCOCC1 (stereo not drawn),1,1,-4,0,4,x,x
Oc1ccc(Br)cc1CNc1cccc2cccnc12,1,-89,-3,19*,-1,-2,-9
Cc1cccc(CCN2C(Nc3ccccc3)=NC[C@@H]2CC(C)C)c1,9,-173,9,38*,3,0,-2
NC1=C(Cl)C(=O)c2ccc(S(N)(=O)=O)cc2C1=O,16*,-194,-61,39*,6,3,2
COc1ccc2c(CC(=O)Nc3ccc(OC)c(NS(=O)(=O)c4ccc(F)cc4)c3)coc2c1,3,-118,-9,19*,-4,6,1
O=C(C1=C[C@H](c2csc3ccccc23)C[C@H](OCCCCO)O1)N1CCN(Cc2ccc3c(c2)OCO3)CC1,-2,-1,3,0,1,x,x
CCCCCCn1c(SCC(=O)Nc2cc(C)on2)nc2ccccc2c1=O,3,-121,-19,21*,3,26*,17*
Cc1ccc(NC(=O)CCCSc2nc3ccccc3[nH]2)cc1,0,11,1,-2,-5,x,x
O=[N+]([O-])c1cccc(N(CC2CO2)S(=O)(=O)c2ccccc2)c1 (stereo not drawn),3,0,-9,0,8,x,x
O=[N+]([O-])c1ccc(N2CCN(CCO)CC2)cc1Sc1nc2ccccc2[nH]1,0,-117,1,19*,-11,6,17*
Cc1ccc(-n2cc(CNC(C)c3cnn(C)c3)c(-c3ccc(F)cc3)n2)cc1 (stereo not drawn),2,i,-3,366*,-3,440*,0
CC(=O)c1ccc(N(CC(=O)NC2CCCC2)C(=O)CCC(=O)Nc2cc(C)on2)cc1,-2,16,-24,-3,-4,x,x
COc1cccc(CNCCc2c[nH]c3ccccc23)c1OCc1ccccc1,10,-99,-45,18*,0,27*,8
SMILES,HTR5A ag,OPRM1-OPRD1 inv,HTR5A inv ctr,OPRM1-OPRD1 ag,HTR2A ag,MOR-DOR ag conf,HTR5A ag ctr2
COc1ccc(C2/C=C\CN(C(=O)Nc3ccc(C(F)(F)F)cc3)CC(=O)N2Cc2ccc(F)cc2)cc1 (stereo not drawn),20*,-318,-50,58*,2,0,-3
N#Cc1c(C(F)(F)F)cc(-c2ccccc2)[nH]c1=O,0,8,1,-1,4,x,x
C/C(=N\NC(=O)c1cccc(S(=O)(=O)N2CCOCC2)c1)c1ccc(O)cc1,8,i,-19,219*,4,-1,2
O=C(C(=NNc1ccccc1)C(=S)Nc1ccccc1)c1ccccc1,x,x,x,x,-8,x,x
COc1ccc(/C=C/C(=O)Nc2ccc3nc4n(c(=O)c3c2)CCCC4)cc1,12*,-124,-33,27*,5,16,2
Cc1ccc(CN2CCC2(C)C(=O)NC2CCc3ccccc32)cc1 (stereo not drawn),x,x,x,x,-3,x,x
CCOC(=O)c1sc(=S)n(-c2ccc(OC)cc2)c1C,x,x,x,x,1,x,x
COc1ccc2cc3cc(C(=O)Nc4cc(OC)c(OC)c(OC)c4)oc3nc2c1,1,-122,-36,20*,6,21*,6
COCCNC(=O)C1(C)CCCN(C(=O)c2ccccc2OC(F)(F)F)C1 (stereo not drawn),x,x,x,x,3,x,x
CN(C)C(CNC(=S)Nc1ccc(Cl)cc1)c1cccnc1 (stereo not drawn),0,i,3,264*,2,-1,-1
O=C(NCCc1ccc(F)cc1)C(=O)Nc1cc2c3c(c1)CC(=O)N3CCC2,-5,7,12,-1,2,x,x
c1ccc(C2[C@H]3CN(Cc4cccnc4)[C@H](c4ccccc4)C34CC2(c2cccnc2)C4)cc1 (stereo partly drawn),-5,-434,-20,80*,-4,75*,-4
COc1ccc(/C=N/NC(=O)c2ccn[nH]2)cc1COc1ccc(F)cc1,0,-5,1,1,-2,x,x
